Experimental data published in paper PMC7862700, “An all-to-all approach to the identification of sequence-specific readers for epigenetic DNA modifications on cytosine”.

Biological target: T1, FEV (Homo sapiens, UniProt Q99581 1-238)
T1 sequence: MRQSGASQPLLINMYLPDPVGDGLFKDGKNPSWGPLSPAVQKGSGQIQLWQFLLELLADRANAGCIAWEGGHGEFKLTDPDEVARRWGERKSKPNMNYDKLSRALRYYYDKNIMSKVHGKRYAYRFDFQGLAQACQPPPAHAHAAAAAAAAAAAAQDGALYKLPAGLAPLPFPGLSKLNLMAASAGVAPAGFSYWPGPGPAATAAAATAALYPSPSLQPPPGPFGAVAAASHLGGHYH
Experiment: DAPPL (digital affinity profiling via proximity ligation, sequencing); 10 mM Tris-HCl pH 7.5, 50 mM NaCl, 1 mM DTT, 4% glycerol, room temperature, 30 min; GST-TFs on glutathione beads, 16-mer random dsDNA library, 0.1% formaldehyde crosslink after washing; high values mean tight binding
Settings: protein: recombinant; tags: N-terminal GST; dsDNA, one strand shown
Outline: (§1)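 Yeast served to express human transcription factors as GST fusions, which were then captured on glutathione beads and labelled with DNA barcodes. Pooled with a tag-only sample, they were incubated with 200 nmole of a 16-mer random double-stranded DNA library for 30 min at room temperature in Tris/NaCl/DTT/glycerol buffer, washed, crosslinked with 0.1% formaldehyde, ligated by proximity, amplified by PCR and sequenced. Dividing each hexamer's read frequency for a factor by its frequency for the tag-only sample gives the binding signal.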

Row | Sequence | binding signal
1 | GGGTTC | 1.03 fold enrichment (6-mer frequency, TF over GST control)
2 | CATACG | 1.05 fold enrichment (6-mer frequency, TF over GST control)
3 | CCGATG | 1.08 fold enrichment (6-mer frequency, TF over GST control)
4 | ATGCCG | 1.16 fold enrichment (6-mer frequency, TF over GST control)
5 | CCACCT | 1.17 fold enrichment (6-mer frequency, TF over GST control)
6 | CGCCCG | 1.14 fold enrichment (6-mer frequency, TF over GST control)
7 | TCAACA | 1.05 fold enrichment (6-mer frequency, TF over GST control)
8 | ACCACA | 1.05 fold enrichment (6-mer frequency, TF over GST control)
9 | GTCCCA | 1.12 fold enrichment (6-mer frequency, TF over GST control)
10 | TGGTGC | 1 fold enrichment (6-mer frequency, TF over GST control)
11 | ACATGG | 1.04 fold enrichment (6-mer frequency, TF over GST control)
12 | GTCTTG | 1.01 fold enrichment (6-mer frequency, TF over GST control)
13 | ATGGTG | 1.06 fold enrichment (6-mer frequency, TF over GST control)
14 | ACCACC | 1.18 fold enrichment (6-mer frequency, TF over GST control)
15 | TGCCAA | 1.12 fold enrichment (6-mer frequency, TF over GST control)
16 | GCTGCC | 1.14 fold enrichment (6-mer frequency, TF over GST control)
17 | GCCCCA | 1.07 fold enrichment (6-mer frequency, TF over GST control)
18 | CCGCTG | 1.11 fold enrichment (6-mer frequency, TF over GST control)
19 | ACGTTG | 1.07 fold enrichment (6-mer frequency, TF over GST control)
20 | CCATGC | 1.1 fold enrichment (6-mer frequency, TF over GST control)
21 | GTCTAC | 1.08 fold enrichment (6-mer frequency, TF over GST control)
22 | CATCGC | 1.07 fold enrichment (6-mer frequency, TF over GST control)
23 | AAGGCA | 1.07 fold enrichment (6-mer frequency, TF over GST control)
24 | GGTTTT | 1.13 fold enrichment (6-mer frequency, TF over GST control)

Biological target: ETV5 (Homo sapiens, UniProt P41161 1-510)
Experiment: as above
Settings: protein: recombinant; tags: N-terminal GST; dsDNA, one strand shown
Outline: as §1

Sequence of ETV5 (P41161 whole entry): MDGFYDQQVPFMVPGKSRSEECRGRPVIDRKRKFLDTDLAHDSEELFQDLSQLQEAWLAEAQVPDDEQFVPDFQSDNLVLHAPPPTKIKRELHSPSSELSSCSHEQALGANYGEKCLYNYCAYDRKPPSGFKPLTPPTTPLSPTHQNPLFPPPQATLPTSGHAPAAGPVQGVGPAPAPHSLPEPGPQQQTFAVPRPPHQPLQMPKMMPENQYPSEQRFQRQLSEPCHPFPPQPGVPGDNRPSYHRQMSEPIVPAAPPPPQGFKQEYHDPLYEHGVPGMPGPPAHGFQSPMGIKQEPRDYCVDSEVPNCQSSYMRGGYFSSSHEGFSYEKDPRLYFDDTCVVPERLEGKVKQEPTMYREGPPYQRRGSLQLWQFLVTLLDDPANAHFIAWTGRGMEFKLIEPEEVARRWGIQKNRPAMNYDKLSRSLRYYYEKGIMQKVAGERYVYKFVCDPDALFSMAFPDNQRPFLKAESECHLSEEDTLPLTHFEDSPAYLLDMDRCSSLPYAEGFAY

Row | Sequence | binding signal
25 | TGGACC | 1.05 fold enrichment (6-mer frequency, TF over GST control)
26 | TGCTGC | 1.17 fold enrichment (6-mer frequency, TF over GST control)
27 | CCACAC | 1.11 fold enrichment (6-mer frequency, TF over GST control)
28 | CGGCCT | 1.14 fold enrichment (6-mer frequency, TF over GST control)
29 | GCCCAC | 1.16 fold enrichment (6-mer frequency, TF over GST control)
30 | TTGGTC | 1.1 fold enrichment (6-mer frequency, TF over GST control)
31 | CATCCA | 1.01 fold enrichment (6-mer frequency, TF over GST control)
32 | TTGCCG | 1.12 fold enrichment (6-mer frequency, TF over GST control)
33 | TGGTCA | 1.02 fold enrichment (6-mer frequency, TF over GST control)
34 | AGCAAC | 1.06 fold enrichment (6-mer frequency, TF over GST control)
35 | AAAGCG | 1.18 fold enrichment (6-mer frequency, TF over GST control)
36 | GGGTTC | 1.08 fold enrichment (6-mer frequency, TF over GST control)
37 | CATACG | 1.08 fold enrichment (6-mer frequency, TF over GST control)
38 | CCGATG | 1.11 fold enrichment (6-mer frequency, TF over GST control)
39 | ATGCCG | 1.15 fold enrichment (6-mer frequency, TF over GST control)
40 | CCACCT | 1.07 fold enrichment (6-mer frequency, TF over GST control)
41 | GCGCGC | 1.08 fold enrichment (6-mer frequency, TF over GST control)
42 | CGCCCG | 1.06 fold enrichment (6-mer frequency, TF over GST control)
43 | TCAACA | 1.04 fold enrichment (6-mer frequency, TF over GST control)

Row | Sequence | binding signal
44 | ACCACA | 1.03 fold enrichment (6-mer frequency, TF over GST control)
45 | GTCCCA | 1.05 fold enrichment (6-mer frequency, TF over GST control)
46 | TGGTGC | 1.1 fold enrichment (6-mer frequency, TF over GST control)
47 | ACATGG | 1.1 fold enrichment (6-mer frequency, TF over GST control)
48 | GTCTTG | 1.01 fold enrichment (6-mer frequency, TF over GST control)
49 | ATGGTG | 1.18 fold enrichment (6-mer frequency, TF over GST control)
50 | ACCACC | 1.1 fold enrichment (6-mer frequency, TF over GST control)
51 | TGCCAA | 1.08 fold enrichment (6-mer frequency, TF over GST control)
52 | GCTGCC | 1.04 fold enrichment (6-mer frequency, TF over GST control)
53 | GCCCCA | 1.02 fold enrichment (6-mer frequency, TF over GST control)
54 | CCGCTG | 1.06 fold enrichment (6-mer frequency, TF over GST control)
55 | ACGTTG | 1.03 fold enrichment (6-mer frequency, TF over GST control)
56 | CCATGC | 1.11 fold enrichment (6-mer frequency, TF over GST control)
57 | GTTGAT | 1.14 fold enrichment (6-mer frequency, TF over GST control)
58 | AAGGGT | 1.05 fold enrichment (6-mer frequency, TF over GST control)
59 | GTCTAC | 1.11 fold enrichment (6-mer frequency, TF over GST control)
60 | CATCGC | 1.04 fold enrichment (6-mer frequency, TF over GST control)
61 | AAGGCA | 1 fold enrichment (6-mer frequency, TF over GST control)
62 | GGTTTT | 1.11 fold enrichment (6-mer frequency, TF over GST control)

Biological target: T2, SPIC (Homo sapiens, UniProt Q8N5J4 1-248)
T2 sequence: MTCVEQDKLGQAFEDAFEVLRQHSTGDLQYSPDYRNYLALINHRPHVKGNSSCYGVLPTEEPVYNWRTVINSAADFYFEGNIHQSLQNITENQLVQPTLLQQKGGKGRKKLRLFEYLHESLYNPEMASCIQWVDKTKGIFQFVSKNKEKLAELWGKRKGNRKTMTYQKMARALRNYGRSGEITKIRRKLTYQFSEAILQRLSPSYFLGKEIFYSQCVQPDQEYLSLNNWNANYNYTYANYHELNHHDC
Experiment: as above
Settings: protein: recombinant; tags: N-terminal GST; dsDNA, one strand shown
Outline: as §1

Row | Sequence | binding signal
63 | TGGACC | 1.16 fold enrichment (6-mer frequency, TF over GST control)
64 | TGCTGC | 1.3 fold enrichment (6-mer frequency, TF over GST control)
65 | CCACAC | 1.18 fold enrichment (6-mer frequency, TF over GST control)
66 | CGGCCT | 1.14 fold enrichment (6-mer frequency, TF over GST control)
67 | GCCCAC | 1.13 fold enrichment (6-mer frequency, TF over GST control)
68 | TTGGTC | 1.12 fold enrichment (6-mer frequency, TF over GST control)
69 | CATCCA | 1.05 fold enrichment (6-mer frequency, TF over GST control)
70 | TTGCCG | 1.08 fold enrichment (6-mer frequency, TF over GST control)
71 | TGGTCA | 1.07 fold enrichment (6-mer frequency, TF over GST control)
72 | AGCAAC | 1.11 fold enrichment (6-mer frequency, TF over GST control)
73 | AAAGCG | 1.08 fold enrichment (6-mer frequency, TF over GST control)
74 | GGGTTC | 1.02 fold enrichment (6-mer frequency, TF over GST control)
75 | CATACG | 1.04 fold enrichment (6-mer frequency, TF over GST control)
76 | CCGATG | 1.2 fold enrichment (6-mer frequency, TF over GST control)
77 | ATGCCG | 1.17 fold enrichment (6-mer frequency, TF over GST control)
78 | CCACCT | 1.19 fold enrichment (6-mer frequency, TF over GST control)
79 | GCGCGC | 1.15 fold enrichment (6-mer frequency, TF over GST control)
80 | CGCCCG | 1.17 fold enrichment (6-mer frequency, TF over GST control)
81 | TCAACA | 1.05 fold enrichment (6-mer frequency, TF over GST control)

Row | Sequence | binding signal
82 | ACCACA | 1.1 fold enrichment (6-mer frequency, TF over GST control)
83 | GTCCCA | 1.12 fold enrichment (6-mer frequency, TF over GST control)
84 | TGGTGC | 1.14 fold enrichment (6-mer frequency, TF over GST control)
85 | ACATGG | 1.18 fold enrichment (6-mer frequency, TF over GST control)
86 | GTCTTG | 1.11 fold enrichment (6-mer frequency, TF over GST control)
87 | ATGGTG | 1.2 fold enrichment (6-mer frequency, TF over GST control)
88 | ACCACC | 1.08 fold enrichment (6-mer frequency, TF over GST control)
89 | TGCCAA | 1.08 fold enrichment (6-mer frequency, TF over GST control)
90 | GCTGCC | 1.01 fold enrichment (6-mer frequency, TF over GST control)
91 | GCCCCA | 1.05 fold enrichment (6-mer frequency, TF over GST control)
92 | CCGCTG | 1.08 fold enrichment (6-mer frequency, TF over GST control)
93 | ACGTTG | 1.28 fold enrichment (6-mer frequency, TF over GST control)
94 | CCATGC | 1 fold enrichment (6-mer frequency, TF over GST control)
95 | GTTGAT | 1.17 fold enrichment (6-mer frequency, TF over GST control)
96 | AAGGGT | 1.08 fold enrichment (6-mer frequency, TF over GST control)
97 | GTCTAC | 1.1 fold enrichment (6-mer frequency, TF over GST control)
98 | CATCGC | 1.03 fold enrichment (6-mer frequency, TF over GST control)
99 | AAGGCA | 1.01 fold enrichment (6-mer frequency, TF over GST control)
100 | GGTTTT | 1.04 fold enrichment (6-mer frequency, TF over GST control)
